{"source": "the supplement of paper PMC12669032", "note": "A number with no mark means an inactive call.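 Rule for the calls: active = AUC reduced over 20% with Padj below 0.05 in at least 2 of 3 replicates; inactive = otherwise.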"}
{"test_system": "Fusobacterium nucleatum subsp. animalis", "test": "growth AUC relative to DMSO control (median of replicates) (fraction); higher = more growth (less inhibition), active = hit call of the paper", "details": "20 µM; 24 h", "procedure,_shortened": "(§1)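 In round-bottom 96-well plates sealed with pierced gas-permeable seals, gut bacterial monocultures in mGAM were grown anaerobically at 37 °C from OD600 0.05 with 20 µM compound (1% DMSO). OD600 readings were taken hourly for 24 h, and the minimum OD was set to 0. Area under the growth curve was then normalised to the plate median of solvent-only wells, or to row and column medians on the industrial chemical plate. The value given is the median of three biological replicates grown on separate days.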"}
{"smiles": "CC(C)(C)[C@@H](O)[C@@H](Cc1ccc(Cl)cc1)n1cncn1", "note": "(mixture of isomers)", "growth AUC": 0.975}
{"smiles": "COCC(=O)N(c1c(C)cccc1C)C(C)C(=O)O", "note": "(stereo unspecified)", "growth AUC": 1.15}
{"smiles": "COC(=O)c1ccccc1S(=O)(=O)NC(=O)n1nc(OCC(C)O)n(C)c1=O", "note": "(stereo unspecified)", "growth AUC": 1.02}
{"smiles": "CCOC(=O)Cc1[nH]nc2ccc(Cl)cc12", "growth AUC": 1.08}
{"smiles": "CCCCCCCC/C=C\\CCCCCCCC(N)=O", "growth AUC": 1.02}
{"smiles": "COC1CCC2(CC1)NC(=O)C(c1cc(C)ccc1C)=C2OC1OC(CO)C(O)C(O)C1O", "note": "(stereo unspecified)", "growth AUC": 1.17}
{"smiles": "COC(=O)c1ccc(C(F)(F)F)nc1S(=O)(=O)[N-]C(=O)Nc1nc(OC)cc(OC)n1.[Na+]", "growth AUC": 0.965}
{"smiles": "COC1CCC2(CC1)NC(=O)C(c1cc(C)ccc1C)=C2O", "note": "(stereo unspecified)", "growth AUC": 1.13}
{"smiles": "O=C(Nc1ccc(O)cc1-c1ccc(Cl)cc1)c1cccnc1Cl", "growth AUC": 0.916}
{"smiles": "Cc1nn(C)c(F)c1C(=O)Nc1ccccc1C(C)CC(C)C", "note": "(stereo unspecified)", "growth AUC": 0.977}
{"smiles": "O=C(NCc1ncc(C(F)(F)F)cc1Cl)c1c(Cl)cccc1Cl", "growth AUC": 1.01}
{"smiles": "CC1COc2ccccc2N1C(=O)C(Cl)Cl", "note": "(stereo unspecified)", "growth AUC": 0.688}
{"smiles": "CCc1cccc(C)c1NC(=O)C(=O)O", "growth AUC": 0.981}
{"smiles": "Cc1[nH]oc(=O)c1N=Nc1ccccc1Cl", "growth AUC": 0.839}
{"smiles": "COc1ccccc1C(=O)NS(=O)(=O)c1ccc(C(=O)NC2CC2)cc1", "growth AUC": 1.01}
{"smiles": "O=C(O)c1ccc(Cl)cc1Cl", "growth AUC": 0.891}
{"smiles": "CCCCCCCC/C=C\\CCCCCCCCCCCCC", "growth AUC": 0.961}
{"smiles": "COC(=O)COc1ccc(Cl)cc1C", "growth AUC": 1.03}
{"smiles": "CC(C)OC(=O)N[C@H](C(=O)N[C@H](C)c1nc2ccc(F)cc2s1)C(C)C", "growth AUC": 1.16}
{"smiles": "CCNc1nc(N)nc(Cl)n1", "growth AUC": 1.04}
{"smiles": "Cc1nn(C)c(OCC(=O)c2ccccc2)c1C(=O)c1ccc(Cl)cc1Cl", "growth AUC": 1.02}
{"smiles": "Cc1cc(C)c(C2=C(O)C3(CCCC3)OC2=O)c(C)c1", "growth AUC": 0.947}
{"test_system": "Lactobacillus gasseri", "test": "growth AUC relative to DMSO control (median of replicates) (fraction); higher = more growth (less inhibition), active = hit call of the paper", "details": "20 µM; 24 h", "procedure,_shortened": "as §1"}
{"smiles": "Nc1cccc(O)c1", "growth AUC": 1.04}
{"smiles": "CCc1cccc(C)c1NC(C)C(=O)O", "note": "(racemic)", "growth AUC": 0.97}
{"smiles": "CCc1ccc(C(c2ccc(CC)cc2)C(Cl)Cl)cc1", "growth AUC": 0.938}
{"smiles": "CC(C)N(C(=O)CS(=O)CC(=O)O)c1ccc(F)cc1", "note": "(stereo unspecified)", "growth AUC": 1.01}
{"smiles": "O=[N+]([O-])c1ccc(Oc2c(Cl)cc(Cl)cc2Cl)cc1", "growth AUC": 0.874}
{"smiles": "CCOC(=O)c1nc(C(Cl)(Cl)Cl)n(-c2ccc(Cl)cc2Cl)n1", "growth AUC": 1.02}
{"smiles": "Cc1ccc2c(c1)[C@H](Nc1nc(N)nc(C(C)F)n1)[C@@H](C)C2", "note": "(stereo partly specified)", "growth AUC": 0.982}
{"smiles": "CCCCCCCC(=O)Oc1c(Br)cc(C#N)cc1Br", "growth AUC": 0.987}
{"smiles": "CCNc1nc(N)[nH]c(=O)n1", "growth AUC": 1.01}
{"smiles": "CN(C)C(=O)Nc1cc(C(C)(C)C)on1", "growth AUC": 1.06}
{"smiles": "O=C(NC(=O)c1c(F)cccc1F)Nc1cc(C(F)(F)F)cc(C(F)(F)F)c1Cl", "growth AUC": 1.33}
{"smiles": "COC(=O)CSc1cc(N=c2sc(=O)n3n2CCCC3)c(F)cc1Cl", "growth AUC": 0.862}
{"smiles": "CCN(Cc1c(F)cccc1Cl)c1c([N+](=O)[O-])cc(C(F)(F)F)cc1[N+](=O)[O-]", "growth AUC": 0.896}
{"smiles": "CCNC(=O)[C@@H](C)OC(=O)Nc1ccccc1", "growth AUC": 1.18}
{"smiles": "CON=C(Cc1cccnc1)c1ccc(Cl)cc1Cl", "growth AUC": 1.03}
{"smiles": "COC(=O)Nc1ccc(Cl)c(Cl)c1", "growth AUC": 1.15}
{"smiles": "CC[N+](CC)(CC(=O)Nc1c(C)cccc1C)Cc1ccccc1.O=C([O-])c1ccccc1", "growth AUC": 0.967}
{"smiles": "CC(C)(C)[C@@H](O)[C@@H](Cc1ccc(Cl)cc1)n1cncn1", "note": "(mixture of isomers)", "growth AUC": 0.913}
{"smiles": "COCC(=O)N(c1c(C)cccc1C)C(C)C(=O)O", "note": "(stereo unspecified)", "growth AUC": 1.04}
{"smiles": "COC(=O)c1ccccc1S(=O)(=O)NC(=O)n1nc(OCC(C)O)n(C)c1=O", "note": "(stereo unspecified)", "growth AUC": 1.01}
{"smiles": "CCOC(=O)Cc1[nH]nc2ccc(Cl)cc12", "growth AUC": 1.02}
{"smiles": "CCCCCCCC/C=C\\CCCCCCCC(N)=O", "growth AUC": 0.962}
{"smiles": "COC1CCC2(CC1)NC(=O)C(c1cc(C)ccc1C)=C2OC1OC(CO)C(O)C(O)C1O", "note": "(stereo unspecified)", "growth AUC": 0.948}
{"smiles": "COC(=O)c1ccc(C(F)(F)F)nc1S(=O)(=O)[N-]C(=O)Nc1nc(OC)cc(OC)n1.[Na+]", "growth AUC": 0.986}
{"smiles": "COC1CCC2(CC1)NC(=O)C(c1cc(C)ccc1C)=C2O", "note": "(stereo unspecified)", "growth AUC": 0.95}
{"smiles": "O=C(Nc1ccc(O)cc1-c1ccc(Cl)cc1)c1cccnc1Cl", "growth AUC": 1.02}
{"smiles": "Cc1nn(C)c(F)c1C(=O)Nc1ccccc1C(C)CC(C)C", "note": "(stereo unspecified)", "growth AUC": 1.03}
{"smiles": "O=C(NCc1ncc(C(F)(F)F)cc1Cl)c1c(Cl)cccc1Cl", "growth AUC": 1.04}
{"smiles": "CC1COc2ccccc2N1C(=O)C(Cl)Cl", "note": "(stereo unspecified)", "growth AUC": 0.903}
{"smiles": "CCc1cccc(C)c1NC(=O)C(=O)O", "growth AUC": 0.916}
{"smiles": "Cc1[nH]oc(=O)c1N=Nc1ccccc1Cl", "growth AUC": 0.931}
{"smiles": "COc1ccccc1C(=O)NS(=O)(=O)c1ccc(C(=O)NC2CC2)cc1", "growth AUC": 1.21}
{"smiles": "O=C(O)c1ccc(Cl)cc1Cl", "growth AUC": 0.991}
{"smiles": "CCCCCCCC/C=C\\CCCCCCCCCCCCC", "growth AUC": 1.08}
{"smiles": "COC(=O)COc1ccc(Cl)cc1C", "growth AUC": 1.01}
{"smiles": "CC(C)OC(=O)N[C@H](C(=O)N[C@H](C)c1nc2ccc(F)cc2s1)C(C)C", "growth AUC": 0.859}
{"smiles": "CCNc1nc(N)nc(Cl)n1", "growth AUC": 0.933}
{"smiles": "Cc1nn(C)c(OCC(=O)c2ccccc2)c1C(=O)c1ccc(Cl)cc1Cl", "growth AUC": 1.02}
{"smiles": "Cc1cc(C)c(C2=C(O)C3(CCCC3)OC2=O)c(C)c1", "growth AUC": 1.09}
